Screens (PubChem)
The entries come from a sample that favours hits as a whole.
Pf Dd2 inh – qHTS Primary assay for Inhibitors of Plasmodium falciparum Dd2 growth in vitro. P. falciparum Dd2 growth, SYBR Green, 72 h. Potency, µM (series often up to 28.9 µM), for the others: at the highest dose activity, negative = inhibition, hits mostly inhibitors. actives 4.3% (n = 120,000). AID 1347417, 2020; active means well fitted inhibition curve with a large enough effect;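 further: plate controls were DMSO vehicle for no effect and reference drug for full effect; nearly all actives have a fitted effect of over 65% in size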
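Infected erythrocytes (Dd2, 0.3% parasitemia, 2.5% hematocrit final) are added to compound in RPMI-1640/Albumax II medium, grown 72 h at 37C in low oxygen, then lysed with saponin/Triton-X containing SYBR Green and read by fluorescence.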
* = called active by the depositor; i = inactive; [ ] = another dose, or the depositor's remark. Potency means the concentration at half of the fitted maximal effect.

SMILES | Pf Dd2 inh
CC(C)NC(=O)N1CCOC[C@H]1c1ncc(-c2ccc(OC(F)(F)F)cc2)[nH]1 | -14.4%[44.1 µM]
CC(=O)Nc1cccc2nc(CN3CCN(C(C)C)C(CCO)C3)ccc12 (configuration not stated) | -16.2%
CCOc1ccc(C(=O)N2CC(c3nnc(C(C)C)o3)C3(CCOCC3)C2)cc1 (configuration not stated) | i
O=C(Nc1ccc(Cl)cc1)c1ccc(-n2cnnc2)cc1 | -6.3%
Cc1ccc(C(=O)N2CCC3(CC2)CC(N(Cc2ccccc2)C2CC2)CCO3)s1 (configuration not stated) | 1.58µM*
O=C(c1ccnnc1)N1CC(F)(F)C[C@H]1c1nc(C2CC2)no1 | 28.6%
CCCCS(=O)(=O)c1nc(-c2ccc(Br)cc2)cc(-c2ccccc2)c1C#N | 5.01µM*
O=C(c1ccncc1)N1CCCC(c2noc(COc3ccccc3)n2)C1 (configuration not stated) | 8.2%
COc1cccc(N2C(=O)NC(=NC3CCCC3)C23CCN(CC2CCCCC2)C3)c1 (configuration not stated) | 10µM*
O=S(=O)(Cc1ccccc1F)N1CCC(C2CCNC2)CC1 (configuration not stated) | -9.1%
CCOc1ccc(NC(=O)CSC2=Nc3ccccc3C3=NC(CCC(=O)NCc4ccccc4)C(=O)N23)cc1 (configuration not stated) | i
Cc1cc(C)n(C(C)C(=O)N2CCn3nc(Cc4ccccc4)cc3C2)n1 (configuration not stated) | -28.5%
COc1ccc(-c2nc(CSCC(=O)N3CCN(c4ccc(OC)cc4)CC3)c(C)o2)cc1 | -11.0%
COc1cc(Nc2nc(SCC(=O)c3ccc(Cl)c(Cl)c3)nc3ccccc23)cc(OC)c1 | -7.2%
COc1ccccc1NC(=O)CN1CCN(CC(=O)Nc2ccc(F)c(F)c2)CC1 | -21.9%
C[C@]1(CO)[C@H]2Cc3sc(NC(=O)c4ccco4)nc3[C@@H](CC(=O)NC3CCCC3)[C@]2(C)CC[C@H]1O | -8.9%
Cn1cccc1C(=O)N1CCCN(Cc2ccncc2)C(c2ccccc2)CC(=O)NCC1 (configuration not stated) | 2.51µM*
CN1C(=O)C(c2ccccc2)CC12CCN(C(=O)c1ccoc1)CC2 (configuration not stated) | -13.6%
CCOC(=O)c1c(NC(=O)c2ccc(OC)cc2)sc2c1CCCCC2 | 30.3%
Cc1ccc(C(=O)N2CCN(C(=O)c3nnn4c3COC(c3ccc(Cl)cc3)C4)CC2)s1 (configuration not stated) | 2.82µM*
CC(=O)N1CCC(C(NC(=O)c2ccccc2)C(=O)NCc2ccco2)CC1 (configuration not stated) | 1.1%
CN1CCC(NC(=O)Cc2c[nH]c3ncc(-c4ccccc4)cc23)CC1 | 31.7%[44.1 µM]
CC(C)C[C@@H]1N[C@H](C(=O)NCCN2CCOCC2)Cc2cn(Cc3ccccn3)c3cccc1c23 | i
O=C(Nc1ccc2c(c1)CN(Cc1ccccc1F)C(=O)CO2)c1ccc(Cl)cc1 | -1.0%
CCOc1ccccc1NC(=O)N1CCC(Oc2ncccc2C(=O)N2CCCCC2)C1 (configuration not stated) | -17.7%
SMILES | Pf Dd2 inh
COc1cc2c(cc1OC)C(COc1ccc3c(C)cc(=O)oc3c1)N(C(=O)c1cccc(C)c1)CC2 (configuration not stated) | 5.01µM*
O=c1c(-c2cccs2)ccc2n1C[C@H]1C[C@@H]2CN(Cc2cc3ccccc3o2)C1 | -16.0%[44.1 µM]
CC1=C[C@@H](CN)[C@H](C(C)C)C[C@H]1Cc1nc2ccc(C)cc2[nH]1 | 10µM*
COCCNC(=O)c1nc(-c2ccc(F)cc2)c2ccccn12 | i
CCCCNc1ccc(-c2nc(-c3ccco3)no2)cc1[N+](=O)[O-] | 13.5%
CCNC(=O)N1CCCN(C(=O)C2CC2)C(c2ccccc2)CC(=O)NCC1 (configuration not stated) | 11.8%
Cc1cccc(C)c1NC(=O)c1ccc2c(c1)N(Cc1cccc(Cl)c1)C(=O)c1ccccc1S2=O (configuration not stated) | -15.6%
CN(C)c1ccc(-c2noc([C@@H]3CCCN3C3CCOCC3)n2)cn1 | i
Cc1ccc(C)c(-c2nc(Cn3c(=O)cc(-c4ccccc4)c4c(C)nn(C)c43)c(C)o2)c1 | 42.9%
CCOc1ccc(Cl)cc1CN(C)Cc1cc2n(n1)CCCNC2 | 5.62µM*
O=C(CSc1cn(CC(=O)N2CCCCC2)c2ccccc12)Nc1ccccc1 | 18.4%
CCN1C(=O)C2CC3(CCN(C(=O)c4nn(C)c5ccccc45)CC3)CN2C1=O (configuration not stated) | -7.0%
CC1CCN([C@@H]2[C@H](O)[C@H](CO)O[C@@H]2CNC2CCCCC2)CC1 | i
COc1ccc(CNC(=O)C[C@@H]2CCNC[C@@H]2Cc2cc(CN(C)Cc3ccccc3)on2)cc1 | i
COCCN1CCCC2(CCN(C(=O)C3(C)CCCCC3)C2)C1=O (configuration not stated) | -3.1%
CN1C[C@H](NC(=O)NC2(c3ccccc3)CCOCC2)CCC[C@@H](C(=O)NCc2cc(F)cc(F)c2)CC1=O | i
Cc1ccc(CNC(=O)N2CCC(Cn3c(C)cnc3C3CCOCC3)CC2)cc1 | -23.6%
COc1cc(-c2cc3c(nc2-c2ccccc2)nc(C(=O)NCCN(C)C)n3C)ccn1 | i
O=C(Cc1cccnc1)N1C[C@@H](COCC2CC2)[C@H](c2ccncc2)C1 | 27.5%
CC1=C[C@@H](CNC(=O)COCC(=O)O)[C@H](C(C)C)C[C@H]1Cc1nc2ccc(F)cc2[nH]1 | 9.0%[44.1 µM]
Cc1nnnn1-c1ccc(C(=O)Nc2ccc3c(c2)C(=O)N2CCC[C@H]2C(=O)N3)cc1 | -0.5%
C=CCNC(=O)c1ccc(-c2nnc3ccc(NC(=O)C4CCC4)cn23)cc1 | 3.16µM*
COc1ccc(NC(=O)CSc2cn(CCNC(=O)c3ccc(OC)cc3)c3ccccc23)cc1 | -12.4%
Cn1nc(C2CCN(C(=O)c3ccccc3F)CC2)c2c1CCOC2 | 5.3%[5.79 µM]
COc1ccc(Cn2c(CCC(=O)Nc3cc(C)cc(C)c3)nc3cccnc32)cc1 | -20.5%
SMILES | Pf Dd2 inh
CC1=C(c2ccc(F)cc2)S(=O)(=O)N=C1N1CCC(C(=O)NCCc2ccccc2)CC1 | i
Cc1ccccc1NS(=O)(=O)c1ccc2[nH]cc(C(=O)NCCc3ccccc3)c(=O)c2c1 | 11.2µM*
C#CCSc1nc(-c2ccccc2)cc(-c2ccccc2)c1C#N | 5.9%[0.594 µM]
O=C(NCC1CCCO1)C1CCN(c2cc(C(F)(F)F)ncn2)CC1 (configuration not stated) | -8.1%
CC(Sc1cn(CCNC(=O)c2ccccc2F)c2ccccc12)c1ccccc1 (configuration not stated) | -19.5%
OCC1(CCCc2ccccc2)CCN(Cc2ccc(-n3cccn3)cc2)CC1 | 4.47µM*
CN1CC(=O)N(c2ccccc2F)Cc2c(NCCc3ccc(Cl)cc3)ncnc21 | i
CC(C)c1cc(C(=O)NCCc2noc(C3CCCO3)n2)nc2ncnn12 (configuration not stated) | 4.1%
CC(C)CNC(=O)c1csc(-c2cccc(OC(C)C)c2)n1 | -14.3%
CCOc1ccccc1NC(=O)C1=C(C)Nc2ncnn2C1c1ccc(C)o1 (configuration not stated) | -9.8%
COc1nc2c(cc1CNC(=O)[C@@H](N)CO)C(=O)N(CCc1ccccn1)C2 | -4.6%
